Screens deposited in PubChem by National Center for Advancing Translational Sciences (NCATS).
HTT ATP protect – protects HTT-Q103 PC12 cells, measured by ATP | PC12 HTT-Q103 induced, cytoprotection, ATP luminescence, 40 h | Potency, µM (series often up to 56.4 µM), for the others: cytoprotection (ATP increase), most hits filed as activators | 230,000 compounds, 0.14% hits; active = well fitted curve in the direction sought with a large enough effect; inconclusive = small, poorly fitted or top-dose-only effect, or another doubt; inactive = no such curve, though single readings can be large; an effect the other way counts as inactive or inconclusive; note: potency is the fitted concentration of half-maximal effect; % of control where 0% means no effect; nearly all actives have a fitted effect of over 45% in size
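Readout: ATPlite luminescence (ATP level). Model: stable PC12, inducible Htt exon1 Q103-GFP. Inducer: tebufenozide, 100 nM final. Compounds: dose series. No G418 in medium.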
PNC assembly inh – inhibitors of perinucleolar compartment assembly; PC3M PTB-GFP, PNC prevalence imaging, 16 h; active compounds read low; 140,000 compounds, 3.1% hits; activity change (PNC), negative = inhibition, % at 10 µM; AID 2417;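 active = readout at or below -70, meaning at least 70% loss of cells showing the perinucleolar compartment, a nuclear body marking cancer cells; inconclusive = readout between -30 and a set limit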;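 note: plate controls were DMSO wells for no effect and camptothecin positive control wells for full effect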
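Compounds are pinned in duplicate onto adhered PC3M cells stably expressing GFP-tagged PTB and incubated 16 h at 37 C. Cells are then fixed, nuclei stained with Hoechst, and PNC-positive cells counted.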
RGS12 GoLoco inh – inhibitors of human Gai1-RGS12 GoLoco interaction (red fluorophore). Gai1:RGS12 GoLoco peptide FP, rhodamine, 10 min. Potency, µM (highest dose often 61.6 µM), for inactives: at the top dose activity, negative = inhibition, most hits filed as inhibitors. 230,000 compounds, 0.44% hits. AID 880; active = well fitted inhibition curve with a large enough effect, not every such curve was filed as active; inactive = no such curve, though single readings can be large or run the other way; note: potency is the fitted concentration of half-maximal effect; % is set by controls: 0 for no effect and ±100 for the full control effect; nearly all actives have a fitted effect of over 30% in size
HttQ103 aggreg – mutant huntingtin aggregation inhibition | PC12 HttQ103-GFP aggregates, Acumen cytometry, 40 h | Potency, µM (top dose mostly 46.1 µM), for inactives: at the top dose activity change, negative = inhibition, hits mostly inhibitors | 220,000 compounds, 1.1% hits; active = well fitted curve in the direction sought with a large enough effect; inconclusive = small, poorly fitted or top-dose-only effect, or another doubt; inactive = no such curve, though single readings can be large; an effect the other way counts as inactive or inconclusive; note: potency is the fitted concentration of half-maximal effect; % is set by controls: 0 for no effect and ±100 for the full control effect; nearly all actives have a fitted effect of over 60% in size
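Huntingtin Q103 exon 1–GFP aggregates in induced PC12 cells (100 nM tebufenozide) were quantified by cytometry from lysates, with compounds dosed in titration.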
ALDH1A1 inh – blocks purified human ALDH1A1 activity. P00352. Purified ALDH1A1, NADH fluorescence, propionaldehyde substrate. Potency, µM (titrated, usually from 75.3 µM), without a hit: top-dose activity, negative = inhibition, usual class: inhibitors. 220,000 compounds, 7.3% hits. AID 1030;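 note: potency is the fitted concentration of half-maximal effect; plate controls were no enzyme wells and a reference inhibitor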
Target sequence (P00352 whole entry, looked up): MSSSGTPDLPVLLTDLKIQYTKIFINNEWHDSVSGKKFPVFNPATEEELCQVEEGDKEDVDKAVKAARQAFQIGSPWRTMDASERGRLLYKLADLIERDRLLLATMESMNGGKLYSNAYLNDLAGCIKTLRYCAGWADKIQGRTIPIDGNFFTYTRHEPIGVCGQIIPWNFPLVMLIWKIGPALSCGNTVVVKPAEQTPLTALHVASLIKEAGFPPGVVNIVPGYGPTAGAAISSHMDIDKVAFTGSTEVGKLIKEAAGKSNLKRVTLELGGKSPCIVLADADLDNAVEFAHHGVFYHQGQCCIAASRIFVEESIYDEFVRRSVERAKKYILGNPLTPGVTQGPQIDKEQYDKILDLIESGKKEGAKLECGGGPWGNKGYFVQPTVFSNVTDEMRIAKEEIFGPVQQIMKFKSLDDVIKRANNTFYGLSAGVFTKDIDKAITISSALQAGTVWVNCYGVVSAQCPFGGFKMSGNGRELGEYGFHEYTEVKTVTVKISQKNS
HPGD inh – blocks human HPGD enzyme activity. P15428. purified HPGD, NADH fluorescence kinetic, PGE2 substrate. Potency, µM, for the others: top-dose activity change, negative = inhibition, hits mostly inhibitors. 150,000 compounds, 4.3% hits; note: potency is the fitted concentration of half-maximal effect; % is set by controls: 0 for no effect and ±100 for the full control effect
Target sequence (P15428 whole entry, looked up): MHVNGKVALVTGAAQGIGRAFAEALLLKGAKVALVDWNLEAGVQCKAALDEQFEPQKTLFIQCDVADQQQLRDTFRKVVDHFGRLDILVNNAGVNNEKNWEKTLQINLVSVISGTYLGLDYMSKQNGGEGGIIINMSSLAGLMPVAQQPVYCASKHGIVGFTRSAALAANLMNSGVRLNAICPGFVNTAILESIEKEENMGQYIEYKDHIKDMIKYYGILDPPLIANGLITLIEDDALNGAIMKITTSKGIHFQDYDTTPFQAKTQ
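20 nM HPGD preincubated 15 min at room temperature with compound in 50 mM Tris-HCl pH 8, 0.01% Tween 20. Started with 1 mM NAD+ and 30 uM prostaglandin E2; NADH fluorescence (360/450 nm) read 5 times over 30-s intervals, last minus first.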
The depositor's hits bear a star; ? = inconclusive; · = not tested or not shown; ! = a repeat was not active; [ ] = another dose, or the depositor's remark. Compounds with a hit are over-represented: about 11% of the library has one in this group of screens. Unless noted, calls come from the whole dose curve; as a rule, active = well fitted inhibition curve with a large enough effect (not every such curve was filed as active); inconclusive = small, poorly fitted or top-dose-only effect, or another doubt; inactive = no such curve, though single readings can be large or run the other way.

SMILES	HTT ATP protect	PNC assembly inh	RGS12 GoLoco inh	HttQ103 aggreg	ALDH1A1 inh	HPGD inh
O=C(c1cc2c(s1)CCCC2)N1CCN(Cc2ccc3c(c2)OCO3)CC1	-7%	12	0%	-31%	14µM*	-27%
COC(=O)c1ccc(C2c3c(oc4ccccc4c3=O)C(=O)N2CCCN2CCOCC2)cc1 (configuration not stated)	-7%	-17	0%	4%	?	-12%
Cc1ccc(Cn2ccsc2=NC(=O)CCl)cc1	-9%	·	20%	?	10µM*	·
Cc1ccc(S(=O)(=O)N2CCCC(c3nc(-c4ccc(C)o4)no3)C2)cc1 (configuration not stated)	13%	-22	9%	-27%	?	-23%
Cc1onc(-c2c(Cl)cccc2Cl)c1C(=O)Nn1cnnc1	-4%	-107*	1%	-29%	7%	-13%
COc1cccc(-c2ccc(SCc3ccccn3)nn2)c1	·	·	5%	26%	5%	·
COc1cccc(NC(=O)CSc2nc3n[nH]c(C)c3c(=N)n2-c2cccc(OC)c2)c1	0%	78	8%	8%	?	?
COc1ccc(-n2c(=O)c(-c3cccc(C#N)c3)nc3cnc(N4CCNCC4)nc32)cc1	-11%	·	-3%	·	-17%	·
Cc1cc(C)nc(SCCc2ccncc2)n1	-4%[10 µM]	?	-39%	-23%	25µM*	-21%
CCOC(=O)CN1C(=N)N(c2nc(NC(C)C)nc(NC(C)C)n2)CC1=O	19%[10 µM]	58	-6%	-3%	7%	-6%
COC(=O)c1sc2ccccc2c1N	-6%	?	2%	-11%	?	?
O=S(=O)(Nc1ccc(Cl)cc1)c1ccc(N2CCOCC2)c(NC(=S)NCCN2CCOCC2)c1	·	·	-6%	9%	8.9µM*	·
O=[N+]([O-])c1ccc2[nH]c3nc4ccccc4nc3c2c1	19%[10 µM]	·	19%	-8%[9.22 µM]	·	·
NC(=O)CC[C@H](NC(=O)c1ccc(F)cc1)C(=O)OCC(=O)Nc1ccc(N2CCOCC2)cc1	-3%[0.074 µM]	-11	-11%	10%	11µM*	-6%
CC(=O)Nc1ccc(NC(C)=O)s1	10%	15	-2%	0%	6%	-10%
CCCCCCCCCCCCCc1ccco1	·	·	4%	·	-3%	-8%
CC1CN(S(=O)(=O)c2cccc(C(=O)OCC(=O)Nc3ccc4c(c3)OCO4)c2)CC(C)O1 (configuration not stated)	-14%	-2	-29%	1%	11µM*	-6%
COC(=O)C1CCN(Cc2ccc(C)cc2)CC1	9%	2	13%	4%	6%	2%
Cn1c(C(=O)OCC(=O)NCc2cccs2)cc2sccc21	-13%	-17	4%	-6%	-7%	-21%
O=C(Nc1ccc2c(c1)CCC2)Nc1ccc2c(c1)OCO2	-51%	·	8%	-15%	5%	·
COCCNC(=O)C(C)OC(=O)c1cc2occc2n1C (configuration not stated)	0%	-11	-7%	?	32µM*	14µM*
O=CN1CCN(C2CC(=O)N(c3ccc(Br)cc3)C2=O)CC1 (configuration not stated)	-8%[10 µM]	-86*	-10%	32%	?	-9%
COc1cccc(NC(=O)C2CC(=O)n3cnnc3S2)c1 (configuration not stated)	-34%	9	-23%	12%	0.71µM*	16µM*
CC[n+]1c(C)n(-c2ccccc2)c2ccc(C(=O)OC)cc21	14%[10 µM]	·	-2%	-7%[9.22 µM]	4%	·
O=C(Nc1ccc2c(c1)OCCO2)C1CCN(c2nnnn2-c2ccccc2)CC1	-36%	?	-4%	-1%	3.5µM*	-3%
SMILES	HTT ATP protect	PNC assembly inh	RGS12 GoLoco inh	HttQ103 aggreg	ALDH1A1 inh	HPGD inh
Cc1ccccc1-c1ccc(=O)n(CC(=O)Nc2ccc(C(=O)N3CCCC3)cc2)n1	-9%	17	-9%	-1%	?	14µM*
COc1ccc(Cl)cc1NC(=S)NNC(=O)C1(C)CC1(Cl)Cl (configuration not stated)	32%[10 µM]	·	10%	9%[9.22 µM]	28µM*	·
CC1=C(/C=C/C(C)=C\C=C\C(C)=C\C=C\C=C(C)\C=C\C=C(C)\C=C\C2=C(C)C[C@@H](O)CC2(C)C)C(C)(C)C[C@H](O)C1	22%	·	·	2%	·	·
CC(=O)NN1C(=O)c2ccccc2NC1c1ccc([N+](=O)[O-])o1 (configuration not stated)	-46%	·	4%	?	-8%	·
Cc1cc(C)nc(S/C=C/C(=O)c2ccc(F)cc2)n1	-33%[10 µM]	·	8%	14%[9.22 µM]	·	·
O=C(COC(=O)CC12CC3CC(CC(C3)C1)C2)Nc1ncc(Cl)cc1Cl	0%	-19	11%	-16%	1%	-10%
CCN(CC)CCNc1ccc(CO)c2sc3ccccc3c(=O)c12	-331%	?	2%	13µM*	-2%	-7%
CCn1c(SCc2ccc(C#N)cc2)nnc1-c1ccc(S(=O)(=O)N2CCCCC2)cc1	-21%[10 µM]	-10	11%	?	?	?
CCC1=C2CC[C@H]3C(=O)N(CC(=O)OC)C(=O)[C@H]3[C@H]2[C@@]2(C)C(=O)N(Cc3ccccc3)C(=O)N2C1=O	-51%	·	2%	·	-1%	-2%
Cc1nnc(SCCN2CCOCC2)c2nn(-c3ccccc3F)c(C)c12	18%[10 µM]	-3	4%	-11%	-4%	-10%
COCCN(C(=O)C(F)(F)F)C(C(=O)NC1CCCCC1)c1ccco1 (configuration not stated)	-2%	?	-30%	-2%	4.7µM*	-11%
N#Cc1c(-c2ccco2)cc(C2CC2)nc1SCC(=O)c1ccccc1	-31%	-21	·	-8%	?	·
O=C(O)c1ccc(N/N=C/c2ccc(F)c(F)c2)cc1	-24%[10 µM]	?	-15%	10%	-5%	-22%
O=C(COC(=O)C1(c2cccc(F)c2)CCCC1)NCc1ccc2c(c1)OCO2	7%[10 µM]	?	2%	5%	1%	-6%
COc1cccc(C2c3[nH]c4ccccc4c3CCN2Cc2cccn2-c2ncccn2)c1 (configuration not stated)	18%[10 µM]	·	14%	5%[9.22 µM]	-1%	·
CC(C)NC(=O)CN1CCN(C(=O)CCl)CC1	-39%	·	4%	-1%	3.2µM*	·
O=C(c1csc(Nc2cccc3ccccc23)n1)N1CCCC1	20%[10 µM]	·	-9%	-33%[9.22 µM]	·	·
Cc1ccnc(NC(c2cccnc2)c2ccc3cccnc3c2O)c1 (configuration not stated)	-187%	·	9%	-3%[9.22 µM]	10µM*	·
CC(C)(C)Cc1nnc(NS(=O)(=O)c2ccc(F)cc2)s1	-12%	-82*	-1%	1%	?	?
COC1CCCCC1Nc1ccc(C)c(C)c1 (configuration not stated)	?	-26	-20%	?	10µM*	-5%
